# Data from PubChem BioAssay AID1835 (Johns Hopkins Ion Channel Center, 2009).
# The whole screen tested about 2,400 compounds, of which about 750 (31%) were called active. This is one part of the list. Unmarked numbers belong to inactive results.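 How the source made its calls: active means median signal gain over dofetilide-blocked control wells reaching their mean plus 3 SD, so readout 1 at least 0; inactive means the rest.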
# Molecular target: Voltage-gated inwardly rectifying potassium channel KCNH2 (Homo sapiens) (UniProt Q12809)
# Test: hERG protection against dofetilide inhibition, confirmation, cell-based, thallium flux, duplicate retest, dofetilide IC70 (AID 1835)
# Conditions: hERG cell line, FluxOR thallium flux, dofetilide-blocked; at 10 µM; hits give high values
# Sequence of Voltage-gated inwardly rectifying potassium channel KCNH2 (Homo sapiens) (Q12809 whole entry, looked up): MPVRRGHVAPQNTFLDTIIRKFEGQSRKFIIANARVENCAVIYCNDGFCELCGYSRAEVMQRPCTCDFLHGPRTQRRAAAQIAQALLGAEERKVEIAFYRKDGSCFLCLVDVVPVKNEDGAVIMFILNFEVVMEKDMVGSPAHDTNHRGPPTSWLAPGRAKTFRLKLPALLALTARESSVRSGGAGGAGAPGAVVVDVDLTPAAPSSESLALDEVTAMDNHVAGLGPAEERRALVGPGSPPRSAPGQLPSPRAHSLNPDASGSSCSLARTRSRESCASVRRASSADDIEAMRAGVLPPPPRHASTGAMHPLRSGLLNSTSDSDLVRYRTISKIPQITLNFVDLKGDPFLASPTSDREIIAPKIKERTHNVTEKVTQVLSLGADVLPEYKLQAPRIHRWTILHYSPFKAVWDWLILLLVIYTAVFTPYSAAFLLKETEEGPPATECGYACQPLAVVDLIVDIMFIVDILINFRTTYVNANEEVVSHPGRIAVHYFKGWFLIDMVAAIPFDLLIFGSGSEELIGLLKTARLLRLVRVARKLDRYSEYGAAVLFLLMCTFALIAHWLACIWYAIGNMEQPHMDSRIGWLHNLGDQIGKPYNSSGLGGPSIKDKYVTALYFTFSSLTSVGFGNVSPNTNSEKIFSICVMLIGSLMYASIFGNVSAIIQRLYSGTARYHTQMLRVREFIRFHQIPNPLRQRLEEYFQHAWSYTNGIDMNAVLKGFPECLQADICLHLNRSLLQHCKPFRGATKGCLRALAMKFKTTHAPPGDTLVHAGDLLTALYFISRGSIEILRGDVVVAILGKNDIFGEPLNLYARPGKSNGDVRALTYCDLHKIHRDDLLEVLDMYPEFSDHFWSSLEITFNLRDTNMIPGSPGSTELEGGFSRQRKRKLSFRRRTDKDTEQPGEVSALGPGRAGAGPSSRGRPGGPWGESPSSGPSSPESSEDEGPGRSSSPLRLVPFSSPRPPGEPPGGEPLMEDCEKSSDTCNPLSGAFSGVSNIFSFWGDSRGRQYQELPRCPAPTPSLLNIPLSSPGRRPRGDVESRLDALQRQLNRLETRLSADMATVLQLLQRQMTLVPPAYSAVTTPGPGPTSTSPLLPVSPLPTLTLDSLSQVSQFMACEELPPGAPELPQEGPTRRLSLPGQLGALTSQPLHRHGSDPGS
row,SMILES,"activity increase over dofetilide control, less the hit threshold"
1,CN(C)C(=O)c1cc(C(=O)c2ccc(Cl)cc2Cl)c[nH]1,-4%
2,COc1ccc(Cn2c(O)cc(=O)[nH]c2=O)cc1,-9%
3,Cc1ccc(NC(=O)c2noc3c2CCC3)cc1C,-11%
4,CCCN1C(=O)/C(=C/c2ccc3c(c2)OCO3)NC1=S,-13%
5,COc1cc(/C=N/Nc2nc(N3CCCC3)nc(N3CCCC3)n2)ccc1OCc1ccccc1F,-34%
6,Cc1cccc(N2CCN(C(=O)C3CCN(S(=O)(=O)c4cccnc4)CC3)CC2)c1C,-8%
7,Nn1c(SCC(=O)Nc2ccc(OC(F)F)cc2)nnc1-c1ccco1,-12%
8,CC(=O)N1CCCc2cc(S(=O)(=O)NCc3ccc(C)cc3)ccc21,-1%
9,CSc1ccc(/C=N/NC(=O)c2cccs2)cc1,-17%
10,CC(OC(=O)c1cc2c(s1)CCCCC2)C(=O)NC(N)=O (centres undefined),-5%
11,CC1=NN(c2ccccc2)C(=O)C1C(=O)c1ccc(Cl)cc1 (centres undefined),-5%
12,CC1CCCCC1NC(=S)NC(=O)c1cccs1 (centres undefined),44% (active)
13,COc1cccc(-c2nnc(Nc3nc4c(F)cccc4s3)o2)c1,9% (active)
14,CC(C)C(=O)Nc1ccc2c(c1)Cc1cc(NC(=O)C(C)C)ccc1-2,-3%
15,Cn1ncc2c(NNC(=O)c3ccc(O)cc3)ncnc21,-15%
16,CCc1ccc(/C=N/NC(=O)c2nnn(-c3nonc3N)c2C(C)C)cc1,-22%
17,O=C(NC(=S)N(CC1CCC1)CC1CCCO1)c1cccc([N+](=O)[O-])c1 (centres undefined),14% (active)
18,O=C(NC(=S)Nc1nc(-c2ccccc2)cs1)c1cncc(Br)c1,1% (active)
19,CN(C(=S)NC(=O)c1ccc(F)cc1)C1CCCCC1,6% (active)
20,CCc1cc2cc(C)cc(C)c2[nH]c1=S,14% (active)
21,Cc1cccc(OCC(=O)NCc2nc(-c3ccccc3)no2)c1,-13%
22,CCn1c(O)c(N=NC(=O)CNC(=O)c2ccccc2F)c2ccccc21,-7%
23,C=CCNC(=S)N/N=C(\C)c1ccc(OC)cc1,-4%
24,Cc1csc(NC(=O)c2cc3c(s2)CCCC3)n1,-5%
25,COC(=O)c1ccnc(/C=N/O)c1,-13%
26,CCC(C)N(C(=O)CSc1nnc(NC(C)C)s1)C1CCS(=O)(=O)C1 (centres undefined),-11%

row,SMILES,"activity increase over dofetilide control, less the hit threshold"
1,CCN(C(=S)NC(=O)c1ccccc1Br)C1CCCCC1,80% (active)
2,O=C1NC2(CCCCCC2)C(=O)N1Cc1ccccc1,-2%
3,Cc1ccc(NC(=O)c2cc(-c3ccc4c(c3)OCO4)on2)cc1,-6%
4,CN(C(=S)NC(=O)c1ccc(Cl)cc1)C1CCCCC1,-3%
5,CCOC(=O)Cc1csc(NC(=S)NC(=O)c2ccccc2C)n1,3% (active)
6,O=c1c(O)c(-c2ccc3c(c2)OCO3)oc2ccccc12,6% (active)
7,COc1cc(Br)cc(C=Nc2cccc(C(F)(F)F)c2)c1O,-14%
8,Cc1ccc(-c2nc3ccccc3c(=O)n2O)cc1,14% (active)
9,O=C(NCCCN1CCOCC1)c1ccc(CS(=O)(=O)Cc2ccccc2Cl)o1,-11%
10,CSCC[C@H](NC(=O)Nc1ccc(C)cc1C)C(=O)O,-8%
11,Cc1[nH]n(-c2ccccc2)c(=O)c1N=Nc1ccc(C(N)=O)cc1,-23%
12,CCc1nnc(NC(=O)c2c(C)nn(-c3ccccc3)c2Cl)s1,-16%
13,CC1CCCN(C(=O)COC(=O)c2cc(-c3cccs3)nn2-c2ccccc2)C1 (centres undefined),-29%
14,O=C(N/N=C/c1cccs1)C(=O)Nc1cccc(Cl)c1,-6%
15,O=C(NC(=S)Nc1nc(-c2ccc(Br)cc2)cs1)c1ccco1,10% (active)
16,CCSc1nc2c(c(=O)[nH]1)C(c1ccc(C)cc1)C1=C(CCCC1=O)N2 (centres undefined),-7%
17,CC1CN(C(=S)NC(=O)c2ccc(Cl)cc2)CC(C)O1 (centres undefined),5% (active)
18,NC(=O)C1CCN(C(=O)CCC(=O)c2ccc(F)cc2)CC1,-4%
19,CCOC(=O)c1nc(C)n(-c2ccc(Cl)cc2)n1,-1%
20,COc1ccc(S(=O)(=O)N2CCN(C(=O)CNC(=O)c3ccc4c(c3)OCO4)CC2)cc1,-11%
21,Cc1csc2ncc(C(=O)N3c4ccccc4CC3C)c(=O)n12 (centres undefined),-2%
22,CCOC(=O)c1c(SCC(=O)Nc2nc(C)cs2)nc(=O)[nH]c1C,-16%
23,CC1=[N+]([O-])C(C)(C)C(c2ccc(Br)cc2)=[N+]1[O-],-3%
24,CCOc1ccccc1NC(=S)NC(=O)c1ccco1,3% (active)
25,O=c1c([N+](=O)[O-])c(N2CCCCC2)c2ccccc2n1-c1ccccc1,-18%
26,Cc1c(C(=O)NNC(=O)c2ccncc2)oc2ccc(Br)cc12,-12%

row,SMILES,"activity increase over dofetilide control, less the hit threshold"
1,O=C(O)COc1ccccc1/C=C1\SC(=S)N(NC(=O)c2ccccc2O)C1=O,-11%
2,CCC(C)c1ccccc1NC(=O)C(C)NCCN(C)C (centres undefined),-13%
3,CCC(=O)Nc1cc(=O)[nH]c2ncnn12,-24%
4,Cc1cc(NC(=O)CSc2ccc(-c3ccc(F)cc3)nn2)no1,-12%
5,O=C(N/N=C\c1coc2ccccc2c1=O)c1ccco1,-24%
6,OC(CNCC(c1ccc(Cl)cc1Cl)c1c[nH]c2ccccc12)c1ccccc1 (centres undefined),-48%
7,COc1ccc(CCNC(=O)C2CCCN(S(C)(=O)=O)C2)cc1 (centres undefined),-15%
8,CCCCn1nc(NC(=O)COC)c2cc3ccc(C)cc3nc21,-22%
9,Cc1cc(=S)nc(-c2ccccn2)[nH]1,-7%
10,Cc1ccc(Cn2nnc3c(=O)n(CC(=O)N4CCCc5ccccc54)cnc32)cc1,2% (active)
11,Cc1ccc2c(c1)C1CN(C)CCC1N2C(=S)NC(=O)c1ccc(Br)cc1 (centres undefined),-26%
12,CCOc1ccc2[nH]cc(S(=O)(=O)c3ccc(F)cc3)c(=O)c2c1,-19%
13,CN(C)CCOC(=O)C1(c2ccccc2)CCCC1,-3%
14,O=c1c2cc(Cl)ccc2nc(-c2ccc([N+](=O)[O-])cc2)n1O,16% (active)
15,Cc1ccc(/C(O)=C2\C(=O)C(=O)N(Cc3cccnc3)C2c2ccccc2[N+](=O)[O-])cc1 (centres undefined),-26%
16,C=CCn1c(=S)[nH]c2sc3c(c2c1=O)CCCC3,30% (active)
17,Cc1ccc(N2C(=O)c3ccccc3C2(O)c2ncc[nH]2)cc1 (centres undefined),-18%
18,CC(C)Oc1ccccc1C1(c2ccccc2)NC(=O)NC1=O (centres undefined),-16%
19,CCCn1c(SCC(=O)N2CCN(C(C)=O)CC2)nc2sc3c(c2c1=O)CCC3,20% (active)
20,Cc1nc2c(C(=O)NCCc3ccccc3)c[nH]n2c(=O)c1Cl,-3%
21,CC1=NNC(=O)C1CC(=O)N/N=C/C=C/c1ccccc1 (centres undefined),-18%
22,CCc1ccc(C(C)NC(=O)C2CCCC2)cc1 (centres undefined),1% (active)
23,CC(C)(C)c1ccc(/C=C/C(=O)N2CCCCC2)cc1,5% (active)
24,S=c1nc(COc2ccccc2)[nH]c2ccccc12,100% (active)
25,CC1=C(C#N)C(Nc2cc(C)ccn2)(C(F)(F)F)C(=O)N1 (centres undefined),-10%
26,CCOC(=O)/C=C/c1ccc2c(c1)S(=O)(=O)N(c1cccc(OC)c1)[C@H]2CC(=O)OCC,-20%

row,SMILES,"activity increase over dofetilide control, less the hit threshold"
1,Cc1ccc2nc(NC(=S)NC(=O)c3ccco3)sc2c1,50% (active)
2,S=c1[nH]c2ccc(Cl)cc2s1,91% (active)
3,CN(Cc1ccccc1)C(=S)NC(=O)c1cccs1,10% (active)
4,COc1ccc(NC(=O)C(=O)NNC(=O)c2ccc(Cl)cc2Cl)cc1,59% (active)
5,S=c1[nH]nc(-c2n[nH]c3c2CCC3)n1/N=C/C=C/c1ccccc1,-27%
6,Cc1ccc2nsnc2c1S(=O)(=O)Nc1cccc2nsnc12,8% (active)
7,S=C(N/N=C/c1cccc2ccccc12)Nc1cccc(Cl)c1,-8%
8,O=C(NC(=S)Nc1ccccc1N1CCCC1)c1ccccc1Br,-2%
9,O=C(NC(=S)Nc1nc2ccccc2s1)c1ccco1,-3%
10,CCOC(=O)Cc1csc(NC(=S)NC(=O)c2ccccc2Br)n1,22% (active)
11,COc1cccc(/C=N/NC(=O)CSc2ccccc2C)c1O,-5%
12,C=Cc1ccc(Cn2c(=O)n(CCCOC)c(=O)c3sccc32)cc1,-14%
13,Cc1cccc(C(=O)NC(=S)N2CCc3ccccc3C2)c1,32% (active)
14,Cc1c(C)c2ccc(OCC(=O)N[C@@H](Cc3ccccc3)C(=O)O)cc2oc1=O,2% (active)
15,N#C/C(=N\Nc1ccccc1F)c1nc(-c2ccccc2)cs1,-14%
16,S=c1[nH]nc(CSc2nc3ccccc3s2)n1C1CCCCC1,5% (active)
17,CCCCn1c(=S)[nH]c2ccccc2c1=O,3% (active)
18,CCOC(=O)c1c(-c2ccc(C)o2)csc1NC(=S)NC(=O)N(C)C,21% (active)
19,Cc1n[nH]c(C)c1CCNC(=O)C1CCC(=O)N(Cc2ccccc2F)C1 (centres undefined),-15%
20,Cc1cc(OCc2ccc(C(=O)Nc3ccc(C(=O)O)cc3)o2)ccc1Cl,-22%
21,CCOC(=O)NC(=S)Nc1ccc(C(C)(C)C)cc1,3% (active)
22,Cc1ccc(CNS(=O)(=O)c2ccc(C(F)(F)F)cc2)n1C,-18%
23,Cc1ccc(C(=O)N/N=C(/CC(=O)c2cccs2)C(F)(F)F)cc1,3% (active)
24,COCCCn1c(=S)[nH]c2c(sc3ccccc32)c1=O,-3%
25,O=C(O)CN1C(=O)c2ccc(Oc3ccc4c(c3)C(=O)N(CC(=O)O)C4=O)cc2C1=O,-10%
26,S=c1nc(Cc2ccc(Cl)cc2)[nH]c2ccccc12,90% (active)
